Most compounds without a hit are left out; they make up all but 19% or so of the library.
KB-3-1 tox = KB-3-1 parental cell cytotoxicity. KB-3-1 viability, CellTiter-Glo ATP luminescence, 72 h. Potency, µM (highest dose often 46.1 µM), actives largely listed as cytotoxic. 1.4% of 400,000 active; further: nearly all actives have a fitted effect of over 60% in size
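Screening of KB-3-1 cells (DMEM, 10% FBS, phenol-red free) ran from lowest to highest compound concentration; after 72 h at 37 °C viability was read luminescently and curves fitted.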
HT1080 IDH1KD tx = kills HT-1080 cells with IDH1 knockdown. Potency, µM (top dose mostly 46.1 µM), inactives show top-dose activity, negative = toxicity, most hits filed as cytotoxic. 2% of 360,000 active. HT-1080 IDH1 knockdown viability, ATP luminescence, 48 h;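 further: 0% = DMSO wells and -100% = cell-free medium wells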
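Knockdown cells (IDH1KD HT-1080) received compounds 2 h after plating at 750 cells/well and were kept 48 h at 37 °C in 5% FBS RPMI. A CellTiter-Glo luminescence read gave % activity for curve fitting.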
HT1080NT lethal = kills 2HG-producing HT-1080-NT fibrosarcoma cells; HT-1080-NT fibrosarcoma viability, CellTiter-Glo ATP luminescence, 48 h; Potency, µM (series often up to 46.1 µM), for inactives: at the top dose activity, negative = less viability, most hits filed as cytotoxic; 1.6% of 360,000 active; AID 686970;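 further: NT is the 2HG producing partner of a matched IDH1 knockdown line; 0% = DMSO-treated cells and -100% = media-only wells without cells; nearly all actives have a fitted effect of over 55% in size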
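Viability by CellTiter-Glo luminescence after 48 h compound exposure at 37C of HT-1080-NT cells (750/well, RPMI, 5% FBS). % activity scaled between DMSO wells and medium-only wells, then curve-fitted and categorized by curve class.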
KB-V1 cytotox = KB-V1 MDR subline cytotoxicity; 3.4% of 400,000 active; Potency, µM (doses to about 46.1 µM), actives largely listed as cytotoxic; KB-V1 MDR cells viability, CellTiter-Glo, 72 h; AID 1347076; further: nearly all actives have a fitted effect of over 60% in size
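Readout: CellTiter-Glo luminescence, 10 min after addition. Cells: KB-V1 MDR subline, 72 h at 37 degrees C with compound. Analysis: corrected, normalized data fitted to concentration-effect curves.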
TDP1 cell CPT = growth inhibition of DT40 Tdp1-/-;hTDP1 cells with camptothecin (screen for TDP1 inhibitors). chicken DT40 Tdp1-/-;hTDP1 cells + 20 nM CPT, ATP luminescence, 48 h. 12% of 420,000 active. Potency, µM (top dose mostly 46.2 µM), inactives show at the top dose activity change, negative = growth inhibition, usual class: inhibitors. AID 686979; further: nearly all actives have a fitted effect of over 55% in size
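Chicken DT40 Tdp1-/- cells stably complemented with human TDP1 were seeded at 400 cells/well in medium containing 20 nM camptothecin, exposed to pin-transferred compounds, and grown at 37 °C for at least 48 hr. Viability was read as ATP luminescence.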
DT40 TDP1 no CPT = qHTS for Inhibitors of human tyrosyl-DNA phosphodiesterase 1 (TDP1): qHTS in cells in absence of CPT. DT40 Tdp1-/- hTDP1 cells, no CPT, ATP luminescence, 48 h. Potency, µM (highest dose often 46.2 µM), for the others: top-dose activity change, negative = growth inhibition, usual class: inhibitors. 15% of 420,000 active. AID 686978, 2013; further: nearly all actives have a fitted effect of over 55% in size
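Luminescent ATP content (CellTiter-Glo) served as the growth readout. Knockout chicken DT40 cells expressing human TDP1 were exposed to compounds without camptothecin for a minimum 48 hr at 37 °C.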
Active calls of the source: *; i = inactive; ? = inconclusive; . = not tested or not shown; ! = not active in a repeat; [ ] = dose if it differs, or a comment. The call rests on the fitted dose curve; in most records, active means well fitted curve in the direction sought with a large enough effect; inconclusive means small, poorly fitted or top-dose-only effect, or another doubt; inactive means no such curve, though single readings can be large; an effect the other way counts as inactive or inconclusive. Unless noted, on the % scale 0 is the no-effect control and ±100 the full control effect; potency means the concentration at half of the fitted maximal effect.

SMILES	KB-3-1 tox	HT1080 IDH1KD tx	HT1080NT lethal	KB-V1 cytotox	TDP1 cell CPT	DT40 TDP1 no CPT
COc1ccc(CCNC(=O)c2cc(-c3ccco3)on2)cc1OC	9.2µM*	-18.3%	-20.5%	18.4µM*	10.3µM*	16.4µM*
CC(C)CNC(=O)NC(=O)CSc1nc2ccccc2n1CC(C)C	i	-17.5%	-15.7%	i	?	23.1µM*
COc1cccc(NC(=O)c2oc3ccc(S(=O)(=O)N4CCOCC4)cc3c2C)c1	i	-14.4%	-10.1%	?	14.6µM*!	13µM*
c1cncc(-c2nnc3sc(-c4ccco4)nn23)c1	i	-9.7%	?	i	-29.4%	-24.4%
CCc1cccc(C)c1NC(=O)CSc1nnc(-c2cc3cc(Br)ccc3o2)n1CC	?	-22.4%	-5.9%	20.6µM*	23.1µM*	18.4µM*
CCc1cc(C(=O)OC)c(NC(=O)CC2Nc3cc(C)c(C)cc3NC2=O)s1 (centres undefined)	i	22.6%	8.1%	i	-13.5%	-7.7%
CN(C)c1nc(OCCNC(=O)Nc2ccc(Cl)cc2)nc(N(C)C)n1	i	5.2%	3.7%	?	-16.5%	-13.8%
CCc1ccccc1NC(=O)c1cc(S(=O)(=O)N2CCCc3ccccc32)ccc1F	i	.	.	i	16.4µM*	18.4µM*
O=C(C[n+]1c(Cl)ccc2ccccc21)c1ccc2ccccc2c1	?	.	.	i	-13.7%	-6.7%
N=C1C(c2nc(-c3ccc(Cl)cc3)cs2)=C(O)CN1CCCN1CCOCC1	i	?	23.1µM*	i	25.9µM*	25.9µM*
O=S(=O)(c1ccccc1)n1cc(-c2cccc3nccn23)c2ccccc21	i	?	?	?	?	?
Cc1ccc(C)c(NC(=O)COC(=O)c2cccc(S(=O)(=O)N3CCCC3)c2)c1	i	-2.7%	-0.5%	i	-7.4%	-19.2%
CCOc1ccc(S(=O)(=O)Nc2ccc3c(c2)n(C)c(=O)n3C)cc1	?	-24.2%	?	14.6µM*	?	7.31µM*
COc1cc(-c2nnc(SCCOc3ccc(Cl)cc3C)o2)cc(OC)c1OC	i	.	.	i	-23.9%	-14.6%
CC(C)CN(C(=O)CSc1nc(N)cc(N)n1)C1CCS(=O)(=O)C1 (centres undefined)	i	4.6%	0.1%	i	23.5%	-9.8%
CC1=C(/C=C/C(C)=C/C=C/C(C)=C/C=C/C=C(C)/C=C/C=C(C)/C=C/C(=O)[C@]2(C)CC(O)CC2(C)C)C(C)(C)CC(O)C1 (some centres undefined)	.	.	.	.	19.6%	9.1%
O=C(c1ccccc1Cl)N1N=C(c2ccc(Br)cc2)CC1c1nc2ccccc2[nH]1 (centres undefined)	i	?	-25.6%	i	?	16.4µM*
CC1CCCCN1CC(O)COCc1ccccc1 (centres undefined)	i	2.7%	17.5%	?	-5.1%	-3.8%
CC1Cc2ccccc2N1C(=O)CSc1nnc(Cc2ccccc2)n1CCc1ccccc1 (centres undefined)	i	-27.2%	-12.6%	3.26µM*	?	23.1µM*
Cc1ccc(SCCOCCN2CCc3ccccc3C2)cc1	i	-0.4%	1.3%	i	?	16.4µM*
Cc1nccn1CC(=O)N/N=C/c1c[nH]c2ccccc12	i	-24.3%	-6.9%	i	-22.7%	?
CC(C)C1C(=O)N(Cc2cn(Cc3ccco3)nn2)CCS(=O)(=O)N1Cc1ccc(-c2ccc(Cl)c(Cl)c2)cc1 (centres undefined)	i	?	?	13µM*	4.61µM*	3.26µM*
Cc1cc(N/N=C/c2ccc(O)cc2O)nc(-n2nc(C)cc2C)n1	?	?	-29.6%	?	0.231µM*	0.291µM*
O=c1[nH]c(SCc2cccc(Cl)c2)nc2c1CCC2	i	.	.	i	-28.7%	-19.4%
CC(C(=O)Nc1ccncc1)(c1ccccc1)c1ccccc1	i	0.6%	2.6%	i	-8.9%	13.2%
SMILES	KB-3-1 tox	HT1080 IDH1KD tx	HT1080NT lethal	KB-V1 cytotox	TDP1 cell CPT	DT40 TDP1 no CPT
CCOC(=O)c1ccc(NC(=O)c2oc3ccc4c(c3c2C)C(=O)CC(C)(CC)O4)cc1 (centres undefined)	i	.	.	i	?	20.6µM*
Oc1ccc(C2CNCc3sccc32)cc1O (centres undefined)	i	?	?	i	14.6µM*	20.6µM*
Cc1nc(SCC(=O)Nc2ccccc2F)[nH]c(=O)c1Cc1ccccc1	.	.	.	.	-1.1%	?
CC(C)(C)NC(=O)C(C1CC1)n1c(-c2ccccc2)nc2ccccc21 (centres undefined)	i	-12.4%	5.3%	i	10.3µM*	8.2µM*
CCCCc1nn2c(=O)cc(COC(=O)c3ccc(NC(=O)c4ccccc4Cl)cc3)nc2s1	.	.	.	.	-17.2%	-18.7%
FC(F)(F)c1ccc(-c2cccc3c2C2CC3CCN2)cc1 (centres undefined)	i	-4.3%	-0.5%	i	?	?
CCc1ccccc1Nc1nn2c(=O)c3ccc(C(=O)NC4CCC(C)CC4)cc3nc2s1 (centres undefined)	i	.	.	i	?	16.4µM*
CC(C)CC1Nc2ncnc(N3CCOCC3)c2N(Cc2ccc(Br)cc2)C1=O (centres undefined)	i	-0.1%	8.7%	i	?	?
OCCN1CCN(CC(O)COCCOc2ccc(Br)cc2)CC1 (centres undefined)	i	1.1%	-1.3%	i	?	23.1µM*
Cc1ccc2ccc3cc(C(=O)N4CCN(c5ccccc5)CC4)nc3c2[nH]1	?	.	.	i	?	18.4µM*
Cc1nnc(N2CCN(c3ccccc3F)CC2)c2c1nnn2Cc1ccccc1Cl	i	.	.	i	14.6µM*	?
Cc1cccc(N=c2c([N+](=O)[O-])nn(-c3ccc(Cl)cc3)n2O)c1	i	0.2%	24.3%	i	4.2%	0.8%
CCOc1ccc(OCc2cccc(C(=O)O)c2)cc1	i	7.94µM*	7.94µM*	i	14.6µM*	8.2µM*
O=C(CCc1ccc(S(=O)(=O)N2CCOCC2)cc1)OCC(=O)c1ccccc1	i	9.2%	7.4%	i	8.1%	-1.4%
CCSc1nnc(NC(=O)[C@@H](NC(=O)c2ccccc2F)C(C)C)s1	i	12.1%	5.2%	?	0.6%	-20.4%
CCc1ccc(C(=O)c2cn(CC(=O)Nc3ccc4c(c3)OCCO4)c3ccc(CC)cc3c2=O)cc1	i	.	.	i	-0.2%	7.5%
O=c1c2oc3ccccc3c2n(Cc2ccccc2Cl)c(=O)n1Cc1ccc2c(c1)OCO2	.	.	.	.	-2.0%	?
Cc1[nH]n(-c2ccccc2)c(=O)c1C(c1ccc(C(=O)O)cc1)c1c(C)[nH]n(-c2ccccc2)c1=O	i	3.9%	0.2%	i	?	?

Screening results: PubChem BioAssay, National Center for Advancing Translational Sciences (NCATS)
